Test results taken from the supplement of paper PMC6555819.

How the values were obtained:
Experiment in all cases: PBM binding z-score (relative to random genomic background probes); higher = stronger binding; sequences stand for … in GC…GCGATTGACAGCGTAGAATGAAGG
[1] = test system: FXR:RXRa (NR concentration 270 nM, RXRa partner concentration 90 nM)
Summary of the method: (§1)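 Each nuclear receptor dimer, without ligand, was incubated for 1 h on custom Agilent 4×180K protein-binding microarrays. Binding was detected with antibodies against each partner (one per run), and scanned fluorescence was regression-normalized. The binding z-scores are referenced to random human genomic background probes.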

[2] = test system: LXRa:RXRa (NR concentration 270 nM, RXRa partner concentration 90 nM)
Summary of the method: as §1

[3] = test system: LXRa homodimer (NR concentration 270 nM)
Summary of the method: as §1

[4] = test system: LXRb:RXRa (NR concentration 270 nM, RXRa partner concentration 90 nM)
Summary of the method: as §1

[5] = test system: LXRb homodimer (NR concentration 270 nM)
Summary of the method: as §1

[6] = test system: PPARa:RXRa (NR concentration 270 nM, RXRa partner concentration 90 nM)
Summary of the method: as §1

[7] = test system: PPARg:RXRa (NR concentration 180 nM, RXRa partner concentration 90 nM)
Summary of the method: as §1

[8] = test system: PPARg:RXRa 270nM:90nM, anti-RXR (NR concentration 270 nM, RXRa partner concentration 90 nM)
Summary of the method: as §1

[9] = test system: PPARg:RXRa 30nM:10nM, anti-RXR (NR concentration 30 nM, RXRa partner concentration 10 nM)
Summary of the method: as §1

[10] = test system: PPARg:RXRa 90nM:30nM, anti-RXR (NR concentration 90 nM, RXRa partner concentration 30 nM)
Summary of the method: as §1

[11] = test system: PPARg:RXRa DBDmut IVT, anti-RXR (DBD mutation: RXRa K156A/R161A, NR concentration 270 nM, RXRa partner concentration 90 nM)
Summary of the method: as §1

[12] = test system: PPARg:RXRa IVT, anti-PPARg (NR concentration 270 nM, RXRa partner concentration 90 nM)
Summary of the method: as §1

[13] = test system: PPARg DBDmut:RXRa IVT, anti-PPARg (DBD mutation: PPARg1 K132A/R137A, NR concentration 270 nM, RXRa partner concentration 90 nM)
Summary of the method: as §1

[14] = test system: PPARg DBDmut IVT, anti-PPARg (DBD mutation: PPARg1 K132A/R137A, NR concentration 270 nM)
Summary of the method: as §1

[15] = test system: PPARg homodimer (NR concentration 180 nM)
Summary of the method: as §1

[16] = test system: PXR:RXRa (NR concentration 270 nM, RXRa partner concentration 90 nM)
Summary of the method: as §1

[17] = test system: PXR homodimer (NR concentration 270 nM)
Summary of the method: as §1

[18] = test system: RARa:RXR (NR concentration 270 nM, RXRa partner concentration 90 nM)
Summary of the method: as §1

[19] = test system: RARa homodimer (NR concentration 270 nM)
Summary of the method: as §1

[20] = test system: RARb:RXRa (NR concentration 270 nM, RXRa partner concentration 90 nM)
Summary of the method: as §1

Row | Sequence | PBM binding z-score [1] | PBM binding z-score [2] | PBM binding z-score [3] | PBM binding z-score [4] | PBM binding z-score [5] | PBM binding z-score [6] | PBM binding z-score [7] | PBM binding z-score [8] | PBM binding z-score [9] | PBM binding z-score [10] | PBM binding z-score [11] | PBM binding z-score [12] | PBM binding z-score [13] | PBM binding z-score [14] | PBM binding z-score [15] | PBM binding z-score [16] | PBM binding z-score [17] | PBM binding z-score [18] | PBM binding z-score [19] | PBM binding z-score [20]
1 | TAGCCTAGGTCATTCAGGGGCCATTATAGAAAGC | 4.21 | 4.32 | 1.34 | 3.81 | 1.44 | 3.96 | 2.32 | 2.45 | 0.349 | 1.57 | 1.86 | 3.06 | 0.753 | 0.98 | 2.02 | 3.3 | 0.128 | 3.79 | 0.894 | 3.98
2 | AGAATGTGGTTACCAAAGATCAGGGAAACGCTTG | -0.517 | 0.7 | -0.272 | -0.139 | -0.442 | -0.0504 | 0.469 | 0.425 | 0.333 | 0.271 | 0.0362 | 0.248 | 0.393 | 0.266 | 0.264 | -0.353 | -0.342 | -0.178 | -0.0425 | -0.0731
3 | TCATATAGGTAATACAGGTGAATGTCGGCATCTA | 1.12 | 1.39 | 0.495 | 0.986 | 0.337 | 1.84 | 1.73 | 2.58 | 4.19 | 3.28 | 4.3 | 3.5 | 1.54 | 1.28 | 1.27 | 0.727 | 0.579 | 1.2 | 1.94 | 0.634
4 | CTCGAAAGGTCGGCTGAGGTGAGTATACGGATAA | 3.7 | 2.47 | -0.364 | 1.86 | -0.336 | 3.62 | 0.965 | 2.18 | 0.306 | 1.12 | -0.0166 | 1 | -0.0144 | -0.891 | 1.16 | 4.09 | -0.42 | 3.02 | -0.275 | 3.56
5 | ACTTACGGGTCAACGCGGTTATAGCACGCGTATA | 6.63 | 4.76 | 0.698 | 4.08 | 0.727 | 5.52 | 4.9 | 5.47 | 1.84 | 4.14 | 3.64 | 4.12 | 1.26 | 1.32 | 1.91 | 3.92 | 0.241 | 4.45 | 0.802 | 4.04
6 | TAGCCTAGGTCATGCCGGCCAGTATAGTGTCGGC | 3.44 | 2.68 | 0.0179 | 1.57 | -0.0168 | 3.07 | 1.99 | 2.08 | 0.0348 | 1.34 | 1.13 | 2.47 | -0.929 | -0.11 | 0.237 | 0.798 | -0.486 | 1.77 | -0.917 | 3.48
